The list is not random: actives were taken first. Their share in the collection is about 4.5%.
697 NFkB inh: lowers PMA/ionomycin-induced NF-kB signal in 697 B cells. 697 B-cell NF-kB luciferase reporter, 16 h. 0.33% of 330,000 active. inhibition, % at 4 µM; in the data active = inhibition above about 35%
aSyn UTR inh: MLPCN primary screen, SNCA 5' untranslated region; alpha-synuclein 5'UTR reporter, inhibitor activity; inhibition, % (tested at 7.5 µM); 0.82% of 300,000 active; in the data active = inhibition above about 60%;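 also: H4 neuroglioblastoma cells stably carrying SNCA 5'UTR luciferase fusion; 0% = DMSO wells and 100% = positive control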
Mdm2-MdmX inh: inhibitors of human Mdm2/MdmX interaction | O15151+Q00987 | SaOS-2 split-luciferase Mdm2/MdmX complementation, luminescence | inhibition, % at 8 µM | 3% of 330,000 active | AID 485346;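 active = inhibition of at least 50% at 8 µM in the primary screen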
Target sequence (O15151 whole entry, looked up): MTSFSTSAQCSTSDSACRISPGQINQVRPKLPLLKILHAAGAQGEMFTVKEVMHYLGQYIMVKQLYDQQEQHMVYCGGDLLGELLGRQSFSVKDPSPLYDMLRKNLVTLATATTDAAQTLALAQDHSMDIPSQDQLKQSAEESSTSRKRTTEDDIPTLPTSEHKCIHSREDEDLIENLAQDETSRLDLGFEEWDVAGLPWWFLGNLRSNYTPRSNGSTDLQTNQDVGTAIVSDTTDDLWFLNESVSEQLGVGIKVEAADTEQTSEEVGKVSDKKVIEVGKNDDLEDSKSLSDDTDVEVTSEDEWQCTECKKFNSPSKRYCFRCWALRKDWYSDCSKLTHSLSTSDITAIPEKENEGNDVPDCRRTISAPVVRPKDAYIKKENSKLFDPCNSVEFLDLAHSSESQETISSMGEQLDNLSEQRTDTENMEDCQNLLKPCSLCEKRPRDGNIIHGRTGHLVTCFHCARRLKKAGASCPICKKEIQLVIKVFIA
Target sequence (Q00987 whole entry, looked up): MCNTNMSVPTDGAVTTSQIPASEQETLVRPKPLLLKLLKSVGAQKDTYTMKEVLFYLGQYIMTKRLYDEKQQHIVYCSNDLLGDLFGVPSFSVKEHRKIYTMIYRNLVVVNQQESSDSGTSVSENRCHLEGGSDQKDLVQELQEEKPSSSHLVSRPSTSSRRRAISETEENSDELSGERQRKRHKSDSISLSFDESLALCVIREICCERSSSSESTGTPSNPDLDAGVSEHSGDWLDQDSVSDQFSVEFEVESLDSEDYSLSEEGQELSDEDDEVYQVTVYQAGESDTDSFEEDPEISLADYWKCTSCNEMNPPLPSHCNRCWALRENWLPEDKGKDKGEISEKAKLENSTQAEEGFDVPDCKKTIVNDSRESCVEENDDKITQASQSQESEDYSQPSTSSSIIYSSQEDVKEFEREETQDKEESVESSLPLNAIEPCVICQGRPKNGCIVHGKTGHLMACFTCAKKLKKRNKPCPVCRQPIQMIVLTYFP
Gli-Sufu block: antagonists of Gli-Sufu signaling. Sufu-KO-LIGHT fibroblasts, Gli luciferase reporter luminescence. inhibition, % at 5 µM. 0.74% of 340,000 active;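 active = inhibition above about 55%, limit read from the data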;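 also: 0% = DMSO-treated cells and 100% = wells with medium but no cells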
CSC inhib: cancer stem cell inhibition. cancer stem cell-like cells viability, luminescence. inhibition, % at 7.5 µM. 1.1% of 300,000 active. AID 2717; in the data active = inhibition above about 75%; tested in HMLE shEcad cells
Jurkat NFkB inh: lowers PMA/ionomycin-induced NF-kB signal in Jurkat cells | PMA/ionomycin-induced NF-kB luciferase reporter, luminescence | inhibition, % at 4 µM | 0.53% of 330,000 active | AID 435003; in the data active = inhibition above about 50%
Gli antag conf: confirmation of Gli-SUFU pathway antagonists. shares compounds with Gli-Sufu block. Sufu-KO-LIGHT cells, Gli luciferase reporter, luminescence. inhibition, % at 5 µM. 40% of 2,500 active. AID 602428;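 active = mean inhibition at 5 µM reaching about 45%, limit read from the data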;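 also: plate controls were DMSO-treated cells for no effect and wells lacking cells for full effect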
Gli cytotox: cytotoxicity counter-screen for Gli-SUFU antagonists; shares compounds with Gli-Sufu block; Sufu-KO-LIGHT cells cytotoxicity, ATP luminescence; cytotoxicity, % at 5 µM; 32% of 2,500 active; AID 651994;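 active = mean cytotoxicity at 5 µM above about 25%, limit read from the data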;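 also: cells exposed to compound overnight for roughly 16 to 18 hours; plate controls were DMSO wells with cells for no effect and medium without cells for full effect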
Wnt3a cs: counter-screen for Gli-SUFU antagonists: Wnt3a reporter inhibition. 20% of 2,500 active. inhibition, % at 6.25 µM. shares compounds with Gli-Sufu block. Wnt-LIGHT cells, Wnt3a-driven luciferase reporter, luminescence;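 active = mean inhibition above about 25%, limit read from the data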
Active calls of the source: *; . = no result given.

SMILES | 697 NFkB inh | aSyn UTR inh | Mdm2-MdmX inh | Gli-Sufu block | CSC inhib | Jurkat NFkB inh | Gli antag conf | Gli cytotox | Wnt3a cs
C=CCNC(=O)c1ccc(-c2nc(-c3ccc(Cl)cc3Cl)cs2)cc1 | -222 | -5 | 26 | -18 | 5 | 2 | . | . | .
COc1ccc(S(=O)(=O)NCC2CCCN(C(=O)CSC)C2)cc1 (centres undefined) | 2 | -6 | 8 | 1 | -12 | -1 | . | . | .
COc1cccc(-c2cc(C(F)(F)F)n3nc(N)nc3n2)c1 | 6 | 26 | 8 | 78* | -6 | -3 | 29 | 12 | -15
O=C(c1cc(F)ccc1F)N1CCC(N2CCC(C(=O)N3CCCC3)CC2)CC1 | -9 | -13 | 9 | 57* | -9 | 0 | 13 | 18 | -19
O=C(CCn1cnc2ccccc2c1=O)Nc1cccc(Cl)c1Cl | -4 | 26 | -14 | 5 | 14 | -9 | . | . | .
Cc1cccc2cc(-c3ccccc3)c(-c3ccccc3)c[n+]12 | . | 13 | . | 62* | 12 | . | 52* | 29* | -34
CC[n+]1ccccc1/C=C/c1ccc(N(C)C)cc1 | . | 10 | . | 81* | . | . | 84* | 24 | 40*
CC1CC(C)CN(C(=O)CSc2nc(Cc3cccs3)nc3ccccc23)C1 (centres undefined) | -1 | 17 | 16 | 13 | 30 | -6 | . | . | .
COCCN(CC(=O)Nc1cccc(C)c1C)C(=O)c1oc2ccccc2c1C | -15 | . | 1 | -4 | -9 | -8 | . | . | .
Cc1ccc(C(=O)NC2CCN(Cc3ccccc3)CC2)cc1S(=O)(=O)N1CCOCC1 | -40 | 7 | 10 | 61* | -15 | 24 | 18 | 19 | 4
COC(=O)c1[nH]c2cc(OC)ccc2c1NC(=O)CN1CCC(C(N)=O)(N2CCCCC2)CC1 | 6 | 10 | 15 | 75* | -15 | -8 | 24 | 7 | -1
COC(=O)COc1cccc(NC(=O)C(c2ccccc2)c2ccccc2)c1 | -11 | 1 | -9 | 2 | -13 | -1 | . | . | .
Cc1cccc(OCc2nnc(SCc3cc(=O)n4cc(Br)ccc4n3)o2)c1 | 2 | 2 | 26 | 2 | 14 | 3 | . | . | .
COC(=O)c1ccccc1NC(=O)CSc1n[nH]c(-c2ccco2)n1 | -1 | -4 | -6 | 21 | -9 | -6 | . | . | .
Cc1cc(C[n+]2cc(Br)ccc2N)c2ncccc2c1 | 15 | -8 | 15 | 52 | 6 | 37 | 53* | 34* | -3
CC(C)[C@H](NC(=O)c1ccccc1)C(=O)OCC(=O)N1CCCc2ccccc21 | 3 | -6 | -9 | -5 | -4 | -5 | . | . | .
Cc1ccc(S(=O)(=O)Nc2ccc(-n3c(C)nc4ccccc4c3=O)cc2)cc1 | -17 | 4 | 26 | 82* | 4 | -6 | 20 | 21 | -10
C(#Cc1ccccc1)C[N+]1(CC#Cc2ccccc2)CCCC1 | -27 | 19 | 16 | 76* | 8 | 9 | 75* | 18 | 6
O=C(Nc1ccccc1Cl)O/N=C/c1ccncc1 | -11 | -6 | -29 | 8 | 12 | 17 | . | . | .
CCOC(=O)c1c(C)[nH]c(C)c1S(=O)(=O)NCCN1CCN(c2ccccc2F)CC1 | 8 | 7 | 3 | 67* | -8 | 28 | 21 | 12 | -17
CCOc1ccc(Cl)cc1S(=O)(=O)n1cnc2ccccc21 | -44 | -3 | 37 | 4 | 59 | 47 | . | . | .
COc1ccc(N2CCN(C(C)C(=O)N3CC(C)OC(C)C3)CC2)cc1 (centres undefined) | 23 | . | 0 | 54 | -15 | -6 | 13 | 6 | -2
Cn1c(N)c(C(=O)COC(=O)/C=C/c2ccccc2)c(=O)n(C)c1=O | -16 | . | -12 | -2 | -27 | -3 | . | . | .
Cc1ccc(Cn2ncc3c(NN)ncnc32)cc1 | 16 | -8 | 4 | 7 | 28 | -1 | . | . | .
CC(=O)Nc1ccc(C(=O)Nc2ccc3c(c2)OCCO3)cc1 | -1 | 21 | 2 | -10 | -4 | -23 | . | . | .
SMILES | 697 NFkB inh | aSyn UTR inh | Mdm2-MdmX inh | Gli-Sufu block | CSC inhib | Jurkat NFkB inh | Gli antag conf | Gli cytotox | Wnt3a cs
CS(=O)(=O)N1CCCC(C(=O)N2CCc3ccccc3C2)C1 (centres undefined) | -4 | 9 | -13 | 55 | -14 | -4 | 20 | 12 | -29
CN(C(=O)c1ccc(NC(=O)Cc2cccc(NC(=O)C3CCCN(C(=O)C4CC4)C3)c2)cc1)C1CC1 (centres undefined) | . | . | . | 2 | . | . | . | . | .
O=S(=O)(NCc1cn2ccccc2n1)c1cc(F)ccc1F | -1 | -4 | -13 | 62* | . | -13 | 26 | 8 | -14
COc1cccc(Nc2nnc(SCC(=O)N3CCOCC3)s2)c1 | -29 | -54 | -18 | -7 | . | -18 | . | . | .
Cc1[nH]c2ccccc2c1SCc1nnc(SCc2ccc(Cl)cc2)n1C | -6 | 34 | 32 | 51 | 7 | 1 | 24 | 4 | 43*
Cc1ccc2[nH]c3c(N4CCc5ccccc5C4)ncnc3c2c1 | -22 | -3 | 39 | 73* | -8 | 34 | 77* | 38* | -22
CCOC(=O)C1(CC2CCCCO2)CCN(Cc2cc3ccccc3[nH]2)CC1 (centres undefined) | -11 | 1 | 0 | 59* | . | -6 | 23 | 2 | -43
COc1cccc(NC(=O)c2cccc(N3C(=O)C4CCC(C)CC4C3=O)c2)c1 (centres undefined) | 11 | -4 | -12 | 17 | 6 | 22 | . | . | .
O=c1nc2ccccc2c(NS(=O)(=O)c2ccccc2)n1-c1ccccc1 | -5 | 15 | 6 | 83* | -13 | -14 | 27 | 15 | -15
CCN(CC)c1ccc(/C=N/NC(=O)c2cccc(S(=O)(=O)Nc3ccccc3OC)c2)cc1 | -7 | -5 | 18 | 1 | 13 | -21 | . | . | .
CCOC(=O)/C=C/C(=O)OCC(=O)N1CCN(C(=O)c2ccco2)CC1 | -6 | 7 | 1 | 1 | 1 | 2 | . | . | .
c1ccc(NCCC2OCC3(CO2)COC(CCNc2ccccc2)OC3)cc1 (centres undefined) | . | . | . | 9 | . | . | . | . | .
Cc1ccc(CC2SC(=Nc3ccccc3)N(c3ccccc3)C2=O)cc1 (centres undefined) | 10 | 5 | 9 | 58* | 23 | -2 | 19 | 9 | -13
CC(=O)N1CCN(c2ccc(NC(=O)c3ccco3)cc2Cl)CC1 | 6 | -49 | 8 | -19 | -3 | 8 | . | . | .
COc1ccc2c(c1)CCC/C2=N/OC(=O)c1ccccc1OC | -20 | -25 | 21 | -16 | 7 | -9 | . | . | .
Cc1cc2cc(CCNC(=O)c3ccc(Br)o3)c(=O)[nH]c2cc1C | 9 | 14 | 13 | 96* | 13 | 2 | 10 | 3 | 29*
O=C(CSc1nnc(Cn2nnc3ccccc32)o1)N(Cc1ccc(Cl)cc1)c1ccccc1 | -22 | 0 | 17 | 64* | 16 | 22 | 63* | 29* | 11

High-throughput results deposited in PubChem by several laboratories.
